The subject of assay [1] is Plasmodium falciparum Sir2 (PF13_0152, Sir2A). The assay can be described thus: Plasmodium falciparum Sir2A binding compounds – biochemical, small-molecule microarray, 635 nm fluorescence, primary screen (AID 1098).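 Further: score merges spot fluorescence intensity with its signal-to-noise ratio.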 To be noted: fluorescence 635 nm, higher = more signal.
Assay [2] in a line: probe aDKK1 binding to arrayed compounds – biochemical, biotinylated probe, 635/667 nm fluorescence, primary screen (AID 1099).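 Further: score merges 667nm spot fluorescence with signal to noise across triplicate slides; reference of the scale not given here.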 The note with it: small-molecule microarray, higher = more signal.
A short description of assay [3]: probe aCHRDL2 binding to arrayed compounds – biochemical, biotinylated probe, 635/667 nm fluorescence, primary screen (AID 1100). The note with it: small-molecule microarray, higher = more signal.
The nature of assay [4]: change in splice reporter luminescence, either direction, cell-based, HEK293, spliceosome inhibition project, primary screen (AID 1101).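 Further: HEK293 cells carrying a splicing-competent luciferase reporter gene; test concentration not given here.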 The note with it: HEK293 splicing luciferase reporter, 24 h, higher = more signal, called active from +8 up or from −8 down. In general terms: Reporter assays use an easily measured gene product as a stand-in for the process of interest.
Assay [5] addresses Fibroblast growth factor 10 (Homo sapiens) (UniProt O15520). Kind of assay: compounds binding fibroblast growth factor 10 – biochemical, small-molecule microarray, 635 nm fluorescence, primary screen (AID 1102). To be noted: FGF10 binding, fluorescence 635 nm, higher = more signal.
For assay [6], the system named is glycogen synthase kinase-3 (GSK3A per assay name; protocol says GSK3B). The assay can be described thus: compounds binding glycogen synthase kinase-3 – biochemical, small-molecule microarray, 635 nm fluorescence, GSK3A, primary screen (AID 1103). Further: the record names both GSK3A and GSK3B. The note with it: fluorescence 635 nm, higher = more signal.
Assay [7] addresses Epidermal growth factor receptor (Homo sapiens) (UniProt P00533). The assay can be described thus: compounds binding epidermal growth factor receptor – biochemical, small-molecule microarray, 635 nm fluorescence, primary screen (AID 1104).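 Further: score merges 667 nm emission intensity with spot signal to noise over triplicate slides.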 The note with it: EGFR binding, higher = more signal.
The target in assay [8] is Follistatin-related protein 3 (Homo sapiens) (UniProt O95633). Kind of assay: compounds binding follistatin-related protein 3 – biochemical, small-molecule microarray, 635 nm fluorescence, primary screen (AID 1105).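 Further: score merges emission near 667 nm and signal to noise per printed spot across three slides.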 The note with it: FSTL3 binding, higher = more signal.
Assay [9] addresses Dickkopf-related protein 1 (Homo sapiens) (UniProt O94907). The assay can be described thus: small molecules binding DKK1 protein – biochemical, small-molecule microarray, 635 nm fluorescence scan, primary screen (AID 1106).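 Further: score merges emission near 667 nm with signal to noise over three replicate slides.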 The note with it: higher = more signal.
The test system of assay [10] is Inhibin beta A chain (activin A). Kind of assay: small molecules binding activin A – biochemical, small-molecule microarray, 635 nm fluorescence scan, primary screen (AID 1107).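 Further: mouse activin A protein probed at 4.33 µg/mL on printed slides; score merges bound-protein fluorescence near 667 nm with spot signal-to-noise.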 To be noted: INHBA, higher = more signal.

Each structure is given as a SMILES string. The source made the active and inactive calls.

Epidermal growth factor receptor (Homo sapiens), sequence (P00533 whole entry, looked up): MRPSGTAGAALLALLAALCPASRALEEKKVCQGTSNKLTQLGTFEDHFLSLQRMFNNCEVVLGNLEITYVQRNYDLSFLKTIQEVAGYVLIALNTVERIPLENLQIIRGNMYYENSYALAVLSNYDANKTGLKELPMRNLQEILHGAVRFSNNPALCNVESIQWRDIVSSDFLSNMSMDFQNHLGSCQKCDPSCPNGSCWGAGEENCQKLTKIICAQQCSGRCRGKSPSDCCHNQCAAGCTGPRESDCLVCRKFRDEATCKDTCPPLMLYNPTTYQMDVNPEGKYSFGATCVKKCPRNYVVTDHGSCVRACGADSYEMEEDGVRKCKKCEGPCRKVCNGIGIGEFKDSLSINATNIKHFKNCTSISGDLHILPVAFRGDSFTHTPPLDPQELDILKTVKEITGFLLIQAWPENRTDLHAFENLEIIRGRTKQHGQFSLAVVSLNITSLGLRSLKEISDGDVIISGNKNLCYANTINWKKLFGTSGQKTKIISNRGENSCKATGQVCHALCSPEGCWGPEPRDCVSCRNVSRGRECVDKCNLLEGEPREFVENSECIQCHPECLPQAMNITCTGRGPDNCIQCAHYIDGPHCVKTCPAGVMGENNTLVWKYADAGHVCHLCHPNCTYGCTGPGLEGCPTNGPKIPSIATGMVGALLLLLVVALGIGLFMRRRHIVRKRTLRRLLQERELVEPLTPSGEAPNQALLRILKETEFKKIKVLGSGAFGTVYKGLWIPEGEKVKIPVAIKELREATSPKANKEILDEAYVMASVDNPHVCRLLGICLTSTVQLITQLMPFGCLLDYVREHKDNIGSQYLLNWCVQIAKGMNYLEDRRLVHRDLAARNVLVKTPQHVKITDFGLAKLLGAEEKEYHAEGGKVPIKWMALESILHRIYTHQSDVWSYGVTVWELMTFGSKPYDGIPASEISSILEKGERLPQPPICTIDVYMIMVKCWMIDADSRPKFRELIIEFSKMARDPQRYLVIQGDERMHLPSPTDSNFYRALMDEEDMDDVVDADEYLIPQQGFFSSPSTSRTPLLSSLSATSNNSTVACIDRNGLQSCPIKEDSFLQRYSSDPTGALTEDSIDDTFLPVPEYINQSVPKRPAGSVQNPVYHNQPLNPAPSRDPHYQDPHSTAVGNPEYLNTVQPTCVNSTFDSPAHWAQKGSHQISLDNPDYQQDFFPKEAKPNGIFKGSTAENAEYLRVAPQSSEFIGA
Follistatin-related protein 3 (Homo sapiens), sequence (O95633 whole entry, looked up): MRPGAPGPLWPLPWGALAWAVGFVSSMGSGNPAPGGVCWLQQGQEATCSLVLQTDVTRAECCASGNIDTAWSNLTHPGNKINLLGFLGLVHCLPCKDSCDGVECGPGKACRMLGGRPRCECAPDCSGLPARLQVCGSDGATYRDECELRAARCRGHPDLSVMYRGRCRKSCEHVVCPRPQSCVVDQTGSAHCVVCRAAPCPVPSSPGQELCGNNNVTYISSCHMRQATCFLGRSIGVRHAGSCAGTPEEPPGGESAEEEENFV
Dickkopf-related protein 1 (Homo sapiens), sequence (O94907 whole entry, looked up): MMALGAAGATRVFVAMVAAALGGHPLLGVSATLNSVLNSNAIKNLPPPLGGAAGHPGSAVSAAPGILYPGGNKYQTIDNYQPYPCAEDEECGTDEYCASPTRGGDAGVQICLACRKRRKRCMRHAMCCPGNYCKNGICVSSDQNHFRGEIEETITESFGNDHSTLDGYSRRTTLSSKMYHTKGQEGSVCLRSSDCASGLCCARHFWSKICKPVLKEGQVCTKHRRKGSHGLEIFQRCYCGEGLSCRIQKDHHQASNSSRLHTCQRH
Fibroblast growth factor 10 (Homo sapiens), sequence (O15520 whole entry, looked up): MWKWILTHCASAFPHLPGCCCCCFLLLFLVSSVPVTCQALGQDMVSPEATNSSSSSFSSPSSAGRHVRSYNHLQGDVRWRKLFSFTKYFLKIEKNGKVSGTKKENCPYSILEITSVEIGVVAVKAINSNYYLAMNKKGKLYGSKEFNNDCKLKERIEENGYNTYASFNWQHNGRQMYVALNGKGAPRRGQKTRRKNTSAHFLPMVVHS

As for `CC(C)N1CC=CC23O[C@@H]4C=CCCOC(=O)C4[C@H]2C(=O)N(CCCCCO)[C@@H]3C1=O` (stereo not given in full), the composite z-score is 1.58 in assay [1]; -0.188 in assay [2]; 0.317 in [3]; -0.347 in [5]; -1.26 in assay [6]; -0.575 in assay [7]. Besides, the composite z-score is -0.749 in assay [8], -1.06 in assay [9] and 0.559 in assay [10]. In addition, in assay [4], the z-score was -0.0254 (inactive).

As to `C[C@H]1C2[C@H](Cc3ccccc3)NC(=O)[C@]23C(=O)NCC(=O)N2CCC[C@H]2C(=O)NC/C=C\C/C=C/C3[C@@H]2O[C@]12C` (stereo not given in full), the composite z-score was 1 in assay [1]; -0.22 in assay [2]; -0.6 in assay [3]; 0.269 in assay [5]; -0.0567 in [6]; 0.136 in [7]. Besides, the composite z-score in assay [8] was determined as 0.201; in assay [9] it was 0.376; in [10], 1.43. In [4], the z-score was 0.0829 (inactive).

With `CC1CC/C=C\[C@H]2OC34C=CCN(c5ccc(Cl)cc5)C(=O)[C@H]3N(CCCO)C(=O)[C@]4(C)C2C(=O)O1` (stereo not given in full), the composite z-score in assay [1] was 0.312; in [2], -0.0782; in assay [3] it was 0.717; in [5] it was -1.32; in assay [6] it was -1.28; in assay [7] it was -1.1. Moreover, the composite z-score was -0.949 in [8], -1.42 in assay [9] and 0.596 in assay [10]. The z-score in assay [4] is 0.453 (inactive).

For `CC(C)CNC(=O)[C@@H]1c2ccccc2C(=O)N(C2Cc3ccccc3C2)[C@H]1c1ccc(CO)cc1`, the composite z-score is 1.41 in assay [1]; -0.0818 in assay [2]; 0.435 in assay [3]; -0.127 in [5]; -0.0545 in assay [6]; -0.267 in assay [7]. Also, the composite z-score in [8] was -0.192; in assay [9], -0.777; in [10], 0.245. Besides, the z-score in [4] is -0.179 (inactive).

For the compound `C=CC[C@@]1(C(=O)O)N=C(c2ccc(OCCCO)cc2)O[C@@H]1c1ccccc1CN=[N+]=[N-]`, the composite z-score in assay [1] amounted to 0.802; in assay [2], 0.682; in assay [3], 0.062; in assay [5], 0.397; in [6] it was 0.828; in [7], 0.583. The composite z-score in [8] came out at 1.17; in assay [9], 0.592; in assay [10], 1.15. Moreover, the z-score in assay [4] is -1.38 (inactive).

`CC(C)(C)N1CC=CC23O[C@@H]4/C=C\CCCOC(=O)C4[C@H]2C(=O)N(CCCCCCO)[C@@H]3C1=O` (stereo not given in full): the composite z-score in [1] was 0.873; in assay [2], -0.204; in assay [3], 0.63; in [5] it was -0.374; in assay [6] it was -0.749; in [7], -0.741. Further, the values for the composite z-score in assay [8], in [9] and in assay [10] were 0.0927, -0.857 and 0.705, respectively. In addition, the z-score in [4] was -0.725 (inactive).

On to `CN(C)CCCCNC(=O)[C@H]1C[C@H]2C(=O)N[C@@H](Cc3ccccc3)C(=O)N2[C@H]1c1cccc(OCCO)c1`, for which the composite z-score in assay [1] is 1.2; in assay [2], -0.336; in assay [3] it was 0.336; in assay [5] it was -0.407; in assay [6] it was -1.51; in assay [7], 0.0459. The composite z-score in assay [8] was 0.198; in assay [9], 0.574; in [10], -0.272. Besides, in assay [4], the z-score was -1.9 (inactive).

Regarding `COCCOC(=O)N1C(=O)[C@@]2(c3cc(C#CCCO)ccc31)[C@H](c1ccccc1OCCO)N1[C@H](c3ccccc3)[C@H](c3ccccc3)OC(=O)[C@H]1[C@@H]2C(=O)N1CCc2cc(OC)c(OC)cc2C1`, the composite z-score in assay [1] stood at 1.12; in [2], 0.161; in [3] it was 0.395; in assay [5], 1.34; in assay [6], 1.28; in assay [7], 0.529. Besides, the composite z-score in assay [8] came to 1.39; in [9] it was 0.421; in assay [10] it was 0.504. In assay [4], the z-score was -0.221 (inactive).

As to `O=c1cccc(-c2ccccc2C(F)(F)F)o1`, the composite z-score in assay [1] is -0.722; in assay [2], 1.15; in [3], 0.567; in assay [5], -0.382; in [6] it was -0.363; in assay [7], -0.955. In addition, the results for the composite z-score in [8], in [9] and in [10] were -0.722, -0.469 and 1.11, respectively. Also, the z-score in assay [4] is 0.756 (inactive).

On to `COc1ccc([Si](C)(C)[C@@H]2[C@@H](CC(=O)N(CCO)Cc3ccccc3)O[C@]3(C(=O)N(Cc4ccc(N5CCC5=O)cc4)c4ccccc43)[C@H]2C)cc1`, for which the composite z-score in assay [1] was 1.41; in assay [2], -0.26; in assay [3], 0.618; in assay [5] it was 0.0525; in [6], -0.808; in assay [7] it was 0.359. Moreover, the results for the composite z-score in assay [8], in assay [9] and in [10] were 0.953, 0.919 and 0.0242, respectively. For the same compound, in assay [4], the z-score was -1.9 (inactive).

In the case of `CC(C)CNC(=O)[C@@]1(C)c2ccccc2C(=O)N(Cc2cc(F)cc(C(F)(F)F)c2)[C@H]1c1ccc(CO)cc1`, the composite z-score in assay [1] was 0.972; in assay [2] it was -0.162; in assay [3], 0.35; in assay [5], 0.398; in [6], 0.729; in [7], 0.181. Further, the composite z-score in assay [8] was 0.379; in assay [9], 0.343; in assay [10], 0.938. Further, the z-score in assay [4] was 0.451 (inactive).

As for `CC(C)C[C@@H]1NC(=O)[C@@]23C(=O)N[C@@H](Cc4ccccc4)C2[C@H](C)[C@@]2(C)O[C@H]2C3/C=C/C/C=C\CNC(=O)[C@@H](CC(C)C)NC1=O` (stereo not given in full), the composite z-score was 0.331 in assay [1]; -0.299 in [2]; -0.496 in assay [3]; 0.37 in [5]; 0.193 in assay [6]; 0.367 in [7]. For the same compound, the composite z-score in [8] turned out to be 1.1; in assay [9] it was 0.511; in assay [10], 0.904. The z-score in assay [4] was -0.958 (inactive).

Consider `CCOC(=O)C[C@H]1[C@H](OC(=O)c2cc3ccccc3oc2=O)[C@@H](NC(=O)C2CCCCC2)c2cc(OCCCO)ccc2N1C(=O)Cc1ccc(OC)cc1`, for which the composite z-score in [1] amounted to 0.199; in assay [2] it was 0.0483; in assay [3] it was 0.0801; in assay [5] it was 1; in assay [6], 0.469; in assay [7], 0.193. Besides, the values for the composite z-score in assay [8], in assay [9] and in assay [10] were 0.397, 0.447 and 0.6, respectively. In addition, in assay [4], the z-score was 0.0427 (inactive).

In the case of `CCCCC(=C=CC[C@H](O)c1ccc(OCCO)cc1)C[C@H](O)c1ccccn1`, the composite z-score in [1] was 0.856; in assay [2], -0.0313; in [3], -0.112; in [5], 1.35; in assay [6] it was 0.583; in [7], -0.229. Besides, the composite z-score in assay [8] stood at 0.416; in assay [9], 0.215; in assay [10] it was 0.669. Moreover, the z-score in assay [4] was 0.107 (inactive).

With `CC(C)CNC(=O)[C@@H]1c2ccccc2C(=O)N(Cc2ccccc2Cl)[C@H]1c1ccc(CO)cc1`, the composite z-score in assay [1] is 1.29; in [2], 0.495; in assay [3], 0.959; in assay [5], -0.765; in assay [6], 0.729; in [7], -0.519. Further, the composite z-score in assay [8] is -0.644; in assay [9], -1.17; in [10], -0.114. The z-score in [4] is 0.587 (inactive).

For the compound `Cc1ccc(S[C@]2(C(=O)NC3CC3)CC(=O)N(Cc3cc(C(F)(F)F)cc(C(F)(F)F)c3)[C@@H]2c2ccc(CO)cc2I)cc1`, the composite z-score in [1] is 1.8; in [2], 0.679; in assay [3], -0.525; in [5], 0.126; in assay [6], 0.322; in assay [7], -0.141. Also, the results for the composite z-score in [8], in [9] and in [10] were 0.484, -0.0211 and 1.15, respectively. Also, the z-score in assay [4] was 0.0986 (inactive).

The values are drawn from PubChem BioAssay.
